Among the data in PubChem BioAssay (EPA / NIEHS) are outcome and AC50 values, retold here.

The target in test [1] is Paired box protein Pax-6 (Homo sapiens) (UniProt P26367). Nature of the test: ATG_Pax6_CIS: Attagene CIS-FACTORIAL HepG2 Assay for human Paired Box 6 (PAX6) (AID 2282956). The conditions noted are these: HepG2 CIS-FACTORIAL PAX6 reporter transcription, RNA readout; actives raise or lower the signal. An outline of the steps:
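DMSO-referenced bidirectional fits of reporter mRNA fluorescence; HepG2 with transient cis-promoter MRTUs, 24 h post-dose, RT-PCR plus capillary electrophoresis detection.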

The nature of test [2]: ATG_PXRE_CIS: Attagene CIS-FACTORIAL HepG2 Assay for human Pregnane X Receptor Element (PXRE) (AID 2282957). The conditions noted are these: HepG2 Attagene CIS-FACTORIAL PXRE reporter, mRNA; actives raise or lower the signal. An outline of the steps:
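Fluorescent capillary electrophoresis of amplified reporter cDNA gave the signal, collected 24 h after dosing HepG2 cells that held transfected cis-element reporter constructs.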

The nature of test [3]: ATG_PPRE_CIS: Attagene CIS-FACTORIAL HepG2 Assay for human Peroxisome Proliferator-activated Response Element (PPRE) (AID 2282958). The conditions noted are these: HepG2 PPRE cis-element reporter, Attagene transcription factor profiling; actives raise or lower the signal. The method, boiled down:
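After human HepG2 hepatoma cells were transiently transfected with cis-promoter reporter constructs, they were exposed to test chemicals for 24 hours. Reporter RNA was then reverse-transcribed, PCR-amplified, FAM-labeled, HpaI-digested and quantified by capillary electrophoresis.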

The nature of test [4]: ATG_RORE_CIS: Attagene CIS-FACTORIAL HepG2 Assay for human RAR-related Orphan Receptor Element (RORE) (AID 2282959). The following applies: HepG2 Attagene cis-factorial RORE reporter, mRNA; actives raise or lower the signal. The method, boiled down:
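Measured here: transcript induction of a cis-regulated reporter in HepG2 cells transiently transfected via FuGene 6. After 24 h, RNA was processed by RT-PCR and fluorescent capillary electrophoresis; DMSO defined baseline activity.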

The nature of test [5]: ATG_Sox_CIS: Attagene CIS-FACTORIAL HepG2 Assay for human SRY-box transcription factor (SOX) (AID 2282960). The conditions noted are these: HepG2 Attagene cis-factorial SOX reporter, mRNA; actives raise or lower the signal. An outline of the steps:
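Using transiently transfected HepG2 cells, reporter transcription driven by cis elements was assessed 24 h after dosing. Signal was fluorescence of capillary-separated RT-PCR products, with DMSO defining baseline activity.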

Test [6] in a line: ATG_SREBP_CIS: Attagene CIS-FACTORIAL HepG2 Assay for human Sterol Regulatory Element Binding (SREBP) (AID 2282962). The conditions noted are these: HepG2 Attagene cis-factorial SREBP reporter, mRNA; actives raise or lower the signal. An outline of the steps:
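In this cis-format assay, HepG2 liver cells express reporters controlled by promoter elements responsive to native transcription factors. Exposure lasts 24 h; reporter mRNA fluorescence from capillary electrophoresis gives the signal, fitted bidirectionally against DMSO.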

The target in test [7] is Signal transducer and activator of transcription 3 (Homo sapiens) (UniProt P40763). Nature of the test: ATG_STAT3_CIS: Attagene CIS-FACTORIAL HepG2 Assay for human Signal Transducer and Activator of Transcription 3 (STAT3) (AID 2282963). The following applies: HepG2, Attagene cis-factorial STAT3 reporter transcription; actives raise or lower the signal. An outline of the steps:
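Uses human liver HepG2 transiently carrying cis-regulated reporter transcription units. Following 24 h dosing, reporter mRNA induction was detected by RT-PCR and capillary electrophoresis, analysed bidirectionally versus DMSO.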

Test [8] in a line: ATG_TCF_b_cat_CIS: Attagene CIS-FACTORIAL HepG2 Assay for human T-Cell-Factor with beta-catenin (TCF/b-cat) (AID 2282965). The conditions noted are these: HepG2 TCF/beta-catenin cis-reporter transcription, actives raise or lower the signal. An outline of the steps:
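In this cis-format system, transfected HepG2 cells report endogenous transcription factor activity. Readout after 24 h exposure is reporter transcript abundance from RT-PCR and capillary electrophoresis, analysed for gain or loss of signal versus DMSO.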

Test [9] in a line: ATG_TGFb_CIS: Attagene CIS-FACTORIAL HepG2 Assay for human Transforming Growth Factor (TGF) (AID 2282967). The conditions noted are these: HepG2 Attagene CIS TGFb reporter, mRNA transcription; actives raise or lower the signal. The method, boiled down: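 Endogenous TGFB1-linked transcription factor activity read as reporter mRNA via RT-PCR and capillary electrophoresis, 24 h after dosing transiently transfected HepG2 cells. Gain or loss of signal fitted relative to DMSO.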

Test [10] deals with Estrogen receptor (Homo sapiens) (UniProt P03372). Briefly: ATG_ERa_TRANS: Attagene TRANS-FACTORIAL HepG2 Assay for human Estrogen Receptor alpha (ERa) (AID 2282970; active = hit-call score of the fitted dose curve at least 0.9, where 1 is the maximum). The following applies: HepG2 Attagene TRANS ERa GAL4 reporter, mRNA. An outline of the steps:
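One of 30 multiplexed endpoints from a HepG2 TRANS system, this one reports ERa-Gal4-driven reporter mRNA. Transcripts were quantified 24 hours post-dosing by fluorescent RT-PCR and capillary electrophoresis, with activity scored as induction over DMSO.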

For test [11], the target named is X-box-binding protein 1 (Homo sapiens) (UniProt P17861). Briefly: ATG_Xbp1_CIS: Attagene CIS-FACTORIAL HepG2 Assay for human X-box Binding Protein 1 (XBP1) (AID 2282972). The conditions noted are these: HepG2 XBP1 cis-element reporter, Attagene multiplex; actives raise or lower the signal. An outline of the steps:
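Changes in reporter transcript abundance, read by RT-PCR and capillary electrophoresis, reflect endogenous transcription factor activity. Transfected HepG2 cells received compound for 24 hours; DMSO defined baseline for bidirectional analysis.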

The nature of test [12]: ATG_GAL4_TRANS: Attagene TRANS-FACTORIAL HepG2 Assay for GAL4 (Internal Marker) (AID 2282976; active = hit-call score of the fitted dose curve at least 0.9, where 1 is the maximum). The conditions noted are these: HepG2 Attagene TRANS GAL4 internal marker reporter. An outline of the steps:
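HepG2 cells transiently transfected with multiplexed GAL4-UAS reporter constructs were dosed for 24 h. Reporter mRNA was measured by RT-PCR, 6-FAM primer extension, HpaI digestion and capillary electrophoresis, and gain of signal was fitted relative to DMSO.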

Test [13] in a line: ATG_TA_CIS: Attagene CIS-FACTORIAL HepG2 Assay for human TA Basal Promoter (AID 2282964). The following applies: HepG2 Attagene CIS-factorial TA basal promoter reporter; actives raise or lower the signal. The method, boiled down: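 Background-control readout: TA basal promoter reporter mRNA, fitted in both directions relative to DMSO. Measured by RT-PCR and capillary electrophoresis 24 hours after treating HepG2 human liver cells transiently carrying multiplexed cis-regulated reporter constructs.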

A short description of test [14]: ATG_TAL_CIS: Attagene CIS-FACTORIAL HepG2 Assay for human TAL Basal Promoter (AID 2282966).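 Also: background control endpoint measuring basal TAL promoter reporter mRNA not a specific factor.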 The following applies: HepG2 Attagene cis-factorial TAL promoter reporter; actives raise or lower the signal. An outline of the steps:
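Transiently transfected HepG2 (cis-regulated reporter units), 24 h treatment, mRNA read by fluorescent CE after RT-PCR; bidirectional fit, DMSO baseline.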

The nature of test [15]: ATG_VDRE_CIS: Attagene CIS-FACTORIAL HepG2 Assay for human Vitamin D Receptor Element (VDRE) (AID 2282968). The following applies: HepG2 VDRE cis-reporter transcription, actives raise or lower the signal. The method, boiled down:
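Transfected HepG2 reporter cells, chemical treatment 24 h. RNA isolated, cDNA amplified with reporter-specific primers, products analysed by capillary electrophoresis. Endpoint fitted in both directions versus DMSO.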

The target in test [16] is Nuclear receptor subfamily 1 group I member 3 (Homo sapiens) (UniProt Q14994). Nature of the test: ATG_CAR_TRANS: Attagene TRANS-FACTORIAL HepG2 Assay for human Constitutive Androstane Receptor (CAR) (AID 2282969; active = hit-call score of the fitted dose curve at least 0.9, where 1 is the maximum;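 also: activators raise reporter mRNA above DMSO so AC50 marks induction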). The conditions noted are these: HepG2 Attagene TRANS-FACTORIAL CAR reporter. The method, boiled down: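 Steps: transient transfection of HepG2 with multiple GAL4-UAS reporter units; 24 h compound incubation; RNA isolation, RT-PCR, 6-FAM primer extension, HpaI digest; capillary electrophoresis. Gain-of-signal relative to DMSO negative control.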
Chain of Nuclear receptor subfamily 1 group I member 3 (Homo sapiens) (Q14994 whole entry, looked up, the tested form may be a part): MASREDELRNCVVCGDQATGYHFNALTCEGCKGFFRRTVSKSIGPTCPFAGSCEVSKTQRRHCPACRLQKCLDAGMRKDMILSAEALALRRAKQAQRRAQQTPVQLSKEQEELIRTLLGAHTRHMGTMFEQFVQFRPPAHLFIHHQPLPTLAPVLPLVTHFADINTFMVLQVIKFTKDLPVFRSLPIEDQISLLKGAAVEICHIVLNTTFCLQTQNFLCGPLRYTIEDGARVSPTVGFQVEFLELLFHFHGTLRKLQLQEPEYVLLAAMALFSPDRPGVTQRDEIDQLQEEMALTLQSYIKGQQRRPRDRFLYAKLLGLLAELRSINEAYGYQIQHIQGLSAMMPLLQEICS

The nature of test [17]: ATG_M_19_TRANS: Attagene TRANS-FACTORIAL HepG2 Assay for M19 Transcription Factor (Internal Marker) (AID 2282974; active = hit-call score of the fitted dose curve at least 0.9, where 1 is the maximum). The conditions noted are these: HepG2 Attagene TRANS-FACTORIAL M19 internal marker reporter. The method, boiled down:
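Gain-of-signal in reporter mRNA, relative to DMSO, was scored from capillary electrophoresis fluorescence. HepG2 cells carried transiently transfected multiple reporter transcription units and were incubated with test chemicals for 24 h.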

Test [18] deals with Transcription factor Sp1 (Homo sapiens) (UniProt P08047). Nature of the test: ATG_Sp1_CIS: Attagene CIS-FACTORIAL HepG2 Assay for human Specificity Protein 1 (Sp1) (AID 2282961). The conditions noted are these: HepG2 Sp1 cis-reporter transcription, actives raise or lower the signal. The method, boiled down:
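After transient transfection of HepG2 cells with cis-promoter reporter units and 24 h chemical treatment, reporter transcripts were quantified by RT-PCR and capillary electrophoresis fluorescence. Gain- and loss-of-signal fitted against DMSO.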

Results filed as inconclusive are left out. The source made the active and inactive calls. The calls were made as follows, unless noted: active = hit-call score of the fitted dose curve at least 0.9, where 1 is the maximum; inactive = score below 0.9.

Chain of Signal transducer and activator of transcription 3 (Homo sapiens) (P40763 whole entry, looked up): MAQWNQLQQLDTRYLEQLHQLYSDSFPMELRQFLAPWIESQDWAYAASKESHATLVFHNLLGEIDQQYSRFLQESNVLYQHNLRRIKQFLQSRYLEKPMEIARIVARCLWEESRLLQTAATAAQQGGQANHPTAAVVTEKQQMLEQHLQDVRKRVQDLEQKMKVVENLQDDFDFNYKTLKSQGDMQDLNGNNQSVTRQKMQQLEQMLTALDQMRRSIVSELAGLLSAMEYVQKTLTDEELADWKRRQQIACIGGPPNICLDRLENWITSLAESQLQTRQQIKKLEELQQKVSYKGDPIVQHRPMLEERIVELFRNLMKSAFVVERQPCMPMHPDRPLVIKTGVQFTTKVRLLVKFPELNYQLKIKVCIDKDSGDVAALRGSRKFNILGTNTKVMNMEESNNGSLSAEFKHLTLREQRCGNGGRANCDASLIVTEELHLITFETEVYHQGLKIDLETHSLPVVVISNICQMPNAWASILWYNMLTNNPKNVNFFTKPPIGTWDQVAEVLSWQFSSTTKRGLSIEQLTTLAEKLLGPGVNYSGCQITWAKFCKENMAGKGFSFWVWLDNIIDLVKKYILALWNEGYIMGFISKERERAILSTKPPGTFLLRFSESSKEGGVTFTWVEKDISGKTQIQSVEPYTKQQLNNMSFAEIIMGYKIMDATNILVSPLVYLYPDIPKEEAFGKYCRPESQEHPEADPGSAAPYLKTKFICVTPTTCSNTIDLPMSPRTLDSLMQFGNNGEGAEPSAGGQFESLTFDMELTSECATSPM
Chain of X-box-binding protein 1 (Homo sapiens) (P17861 whole entry, looked up): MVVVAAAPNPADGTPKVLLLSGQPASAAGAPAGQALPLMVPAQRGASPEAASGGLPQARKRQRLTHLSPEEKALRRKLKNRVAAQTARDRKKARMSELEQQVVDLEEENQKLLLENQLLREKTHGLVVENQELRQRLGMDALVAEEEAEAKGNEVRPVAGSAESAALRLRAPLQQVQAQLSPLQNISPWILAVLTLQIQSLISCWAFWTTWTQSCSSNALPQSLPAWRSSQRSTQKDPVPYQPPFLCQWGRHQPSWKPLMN
Chain of Estrogen receptor (Homo sapiens) (P03372 whole entry, looked up, the tested form may be a part): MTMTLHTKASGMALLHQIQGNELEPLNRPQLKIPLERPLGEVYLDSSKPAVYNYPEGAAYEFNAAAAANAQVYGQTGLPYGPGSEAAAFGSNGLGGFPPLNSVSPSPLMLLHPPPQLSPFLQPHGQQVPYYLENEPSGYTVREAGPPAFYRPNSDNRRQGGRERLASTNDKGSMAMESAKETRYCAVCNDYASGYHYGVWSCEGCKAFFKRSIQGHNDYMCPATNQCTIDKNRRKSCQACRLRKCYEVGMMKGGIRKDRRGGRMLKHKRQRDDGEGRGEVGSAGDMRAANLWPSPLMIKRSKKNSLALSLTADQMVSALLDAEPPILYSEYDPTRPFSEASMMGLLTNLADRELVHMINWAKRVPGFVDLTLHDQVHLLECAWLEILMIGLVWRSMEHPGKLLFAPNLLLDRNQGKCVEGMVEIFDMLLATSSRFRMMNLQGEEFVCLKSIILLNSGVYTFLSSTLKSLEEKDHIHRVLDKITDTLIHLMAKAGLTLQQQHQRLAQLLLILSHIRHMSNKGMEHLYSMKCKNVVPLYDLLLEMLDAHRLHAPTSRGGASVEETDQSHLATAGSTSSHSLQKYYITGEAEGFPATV
Chain of Paired box protein Pax-6 (Homo sapiens) (P26367 whole entry, looked up): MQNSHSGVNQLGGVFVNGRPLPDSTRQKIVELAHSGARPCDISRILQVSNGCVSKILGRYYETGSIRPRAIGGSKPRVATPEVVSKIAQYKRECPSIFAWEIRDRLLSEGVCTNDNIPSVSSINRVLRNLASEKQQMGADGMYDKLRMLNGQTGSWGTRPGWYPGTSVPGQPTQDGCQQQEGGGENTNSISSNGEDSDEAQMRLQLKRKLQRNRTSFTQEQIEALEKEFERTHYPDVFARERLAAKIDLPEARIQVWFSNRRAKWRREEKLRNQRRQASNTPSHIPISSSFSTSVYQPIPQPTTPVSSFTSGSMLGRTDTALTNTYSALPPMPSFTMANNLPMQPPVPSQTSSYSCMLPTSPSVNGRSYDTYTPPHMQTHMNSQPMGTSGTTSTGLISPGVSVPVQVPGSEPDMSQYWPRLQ
Chain of Transcription factor Sp1 (Homo sapiens) (P08047 whole entry, looked up): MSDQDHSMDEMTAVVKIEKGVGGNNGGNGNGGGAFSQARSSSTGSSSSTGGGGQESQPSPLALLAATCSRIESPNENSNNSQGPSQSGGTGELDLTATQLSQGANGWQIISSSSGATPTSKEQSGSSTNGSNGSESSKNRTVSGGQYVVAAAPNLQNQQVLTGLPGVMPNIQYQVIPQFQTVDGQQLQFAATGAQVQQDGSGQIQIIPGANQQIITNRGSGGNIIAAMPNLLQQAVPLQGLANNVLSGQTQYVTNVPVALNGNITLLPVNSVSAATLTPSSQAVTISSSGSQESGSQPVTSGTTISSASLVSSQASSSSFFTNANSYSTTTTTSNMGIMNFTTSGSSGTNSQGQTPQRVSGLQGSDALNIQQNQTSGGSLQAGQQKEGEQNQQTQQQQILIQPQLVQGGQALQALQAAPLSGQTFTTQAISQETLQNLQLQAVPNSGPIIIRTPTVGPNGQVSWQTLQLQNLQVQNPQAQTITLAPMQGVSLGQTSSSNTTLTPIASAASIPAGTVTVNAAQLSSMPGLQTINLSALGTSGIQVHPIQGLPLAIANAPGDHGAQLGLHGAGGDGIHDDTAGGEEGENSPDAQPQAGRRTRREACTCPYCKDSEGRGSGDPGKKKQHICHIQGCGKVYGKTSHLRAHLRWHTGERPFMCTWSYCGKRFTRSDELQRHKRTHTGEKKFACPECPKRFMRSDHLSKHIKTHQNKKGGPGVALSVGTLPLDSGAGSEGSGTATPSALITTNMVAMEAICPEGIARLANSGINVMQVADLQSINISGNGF

As for `CC(C)=CCC[C@H](C)CCO`, the result in test [1], in test [2], in [3], in test [4], in test [5] and in test [6] was inactive. The call in test [7], in [8], in test [9], in test [10], in [11] and in test [12] was inactive.

The term AC50 denotes the concentration at which the activity in the assay is half-maximal. With `C=CCOCC(O)CCl` (stereo unspecified), the result in test [1], in test [3], in [4], in test [6], in [13] and in test [8] was inactive. Moreover, the outcome in [14], in [10], in [11] and in [12] was inactive. The results for the AC50 in [2] and in test [15] were 35.5 µM (active) and 34.8 µM (active), respectively.

As for `Cc1ccc(C(C)c2ccc(C)c(C)c2)cc1C`, the compound was called inactive in test [1], in test [3], in test [4], in test [5], in [7] and in [13]. Also, the call in test [9], in test [16], in [10], in test [11] and in test [17] was inactive. Besides, the AC50 in test [2] is 3.88 µM (active); in test [6], 147 µM (active); in [14] it was 123 µM (active).

Take `CCOC(=O)CC(C(C)=O)C(C)=O`: the outcome in [1], in test [2], in [3], in test [4], in test [18] and in test [6] was inactive. For the same compound, the result in test [7], in test [13], in [8], in test [14], in test [9] and in test [15] was inactive. Besides, the result in test [10], in test [11] and in test [17] was inactive.

`C=COCCCC`: the call in test [1], in [2], in test [3], in test [4], in [18] and in [6] was inactive. For the same compound, the compound was classed as inactive in test [13], in test [8], in test [14], in test [9], in test [11] and in test [17]. The outcome in test [12] was inactive.
